Compounds with a hit are over-represented: about 1.8% of the library has one in this group of screens.
eIF4E-4G inh: eIF4E/eIF4G interaction inhibition in translation initiation. P63073+Q04637. TR-FRET eIF4E-eIF4GI(517-606) binding, 2 h. inhibition, % at 21.7 µM. 220,000 compounds, 0.37% hits;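 active = inhibition above about 30%, limit read from the data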;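 also: 0% = full FRET control wells and 100% = background wells lacking eIF4GI fragment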
PERK inh: human PERK inhibition, primary cell-based screen. inhibition, % at 5.6 µM. Q9NZJ5. CHO PERK-DD fusion, SEAP luminescence translation reporter. 220,000 compounds, 0.17% hits;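 active = inhibition above the mean inhibition of all tested compounds plus 3 SD, set separately per screening campaign, cut at about 2.9% in these data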;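 also: PERK kinase domain activated by AP20187 dimerizer at 100 nM; 0% = DMSO with dimerizer and 100% = rapamycin at 8.4 µM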
PGE2 EP2 inh: EP2 receptor (human) inhibition; P43116; C6 glioma cells expressing human EP2, cAMP TR-FRET; cells stimulated with saturating PGE2; inhibition, % at 25 µM; 260,000 compounds, 0.52% hits; AID 1422;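 active = percent inhibition above 40 after rounding to a whole number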;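 also: rat C6 glioma host cells with rolipram phosphodiesterase inhibitor present; the protocol text gives 20 µM as final concentration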
Target sequence (P43116 whole entry, looked up): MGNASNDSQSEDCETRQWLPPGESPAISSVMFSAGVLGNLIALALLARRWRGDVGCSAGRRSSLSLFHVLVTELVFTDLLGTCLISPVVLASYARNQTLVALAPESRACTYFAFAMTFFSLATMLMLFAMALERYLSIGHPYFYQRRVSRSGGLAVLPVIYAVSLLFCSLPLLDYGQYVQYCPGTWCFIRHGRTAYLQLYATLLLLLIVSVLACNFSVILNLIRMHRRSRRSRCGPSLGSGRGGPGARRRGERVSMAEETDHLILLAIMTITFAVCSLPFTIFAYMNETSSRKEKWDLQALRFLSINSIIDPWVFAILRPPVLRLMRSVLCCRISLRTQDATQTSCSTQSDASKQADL
EP2 modulator: modulators of human EP2 prostaglandin E2 receptor | AID 940 | P43116 | EP2-expressing cells, cAMP HTRF FRET, PGE2 co-stimulation | 260,000 compounds, 0.83% hits | induction, % at 25 µM;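 active = compounds whose cAMP rise, as percent of the full-agonist control response, exceeds 60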;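 also: rat C6 glioma line stably carrying human EP2 under a CMV promoter; the protocol text gives 20 µM as final concentration; 100% = response of wells given 1 µM PGE2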
EP2 cAMP induct: human EP2 receptor cAMP induction, negative in counter-screens | calls only at 20 µM (by protocol) | 1,300 compounds, 47% hits | C6 glioma EP2 cells, cAMP HTRF induction; plus low (about EC15) PGE2 agonist | shares compounds with EP2 modulator;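 active = cAMP induction above 50% in the main assay while under 30% in all four parallel counter assays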;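 also: rat C6 glioma cells stably expressing human EP2 receptor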
The depositor's hits bear a star.

Screening CC(Nc1ccccc1)c1ccccn1 (centres undefined) returned PGE2 EP2 inh 12 and EP2 modulator -3.
Screening O=C(CSc1nnc(-c2cccnc2)n1Cc1ccccc1)NC1CCCC1 returned PGE2 EP2 inh 9 and EP2 modulator -24.
Screening O=C(O)C1OC2OC3(CCCCC3)OC2C2OC3(CCCCC3)OC12 (centres undefined) returned eIF4E-4G inh -7, PERK inh -1, PGE2 EP2 inh 8 and EP2 modulator 9.
Screening Cc1c(C(=O)N2CCCCC2)nn(-c2ccc(Cl)cc2)c(=O)c1C#N returned eIF4E-4G inh 43*, PERK inh 2, PGE2 EP2 inh 3 and EP2 modulator -11.
For CCCSc1ncc(CNC2(c3ccc(OC)cc3)CCCC2)cn1 the results were PGE2 EP2 inh 7 and EP2 modulator -64.
`Cc1nn2c(N3CCCC(O)C3)c3c(nc2c1-c1cccs1)CCC3` (centres undefined) gave EP2 modulator -59.
`c1ccc2c(-c3nc(C4CCCCC4)no3)cc(-c3ccncc3)nc2c1` gave eIF4E-4G inh 9, PERK inh 2, PGE2 EP2 inh 5, EP2 modulator 67* and EP2 cAMP induct active.
For N#Cc1ccc(N=c2ssnc2Cl)cc1 the results were eIF4E-4G inh 26, PERK inh 0, PGE2 EP2 inh 147* and EP2 modulator -29.
For O=C(c1cc2sccc2n1Cc1ccc(F)cc1)N1CCCc2ccccc21 the results were eIF4E-4G inh -1, PERK inh 0, PGE2 EP2 inh 12, EP2 modulator 73* and EP2 cAMP induct active.
For CC1=CC(C)(C)N(S(=O)(=O)c2ccc(F)cc2)c2ccc(C)cc21 the results were eIF4E-4G inh -3, PERK inh -1, PGE2 EP2 inh 16, EP2 modulator 72* and EP2 cAMP induct active.
O=C(O)CCCCCCCCCCCc1ccccc1 was read as eIF4E-4G inh 7, PERK inh 2, PGE2 EP2 inh 10, EP2 modulator 78* and EP2 cAMP induct active.
`CC1CCCCN1C(=O)/C(=C\c1ccccc1)c1ccccc1` (centres undefined) gave eIF4E-4G inh 2, PERK inh -1, PGE2 EP2 inh -1, EP2 modulator 69* and EP2 cAMP induct inactive.
For FC(F)(F)c1cc(-c2ccccc2)nc(N2CCOCC2)n1 the results were eIF4E-4G inh 4, PERK inh 0, PGE2 EP2 inh 10, EP2 modulator 65* and EP2 cAMP induct inactive.
`CCOc1ccccc1NC(=O)CSc1ncnc2c1oc1ccccc12` gave eIF4E-4G inh 24, PERK inh 0, PGE2 EP2 inh 10 and EP2 modulator 34.
Cc1oc(-c2ccccc2)nc1C(=O)Nc1nccs1 was read as eIF4E-4G inh 3, PERK inh 1, PGE2 EP2 inh 9 and EP2 modulator 7.
Cc1ccc(S(=O)(=O)C2(C(=O)NCc3ccccc3Cl)CC2)cc1 was read as eIF4E-4G inh 4, PERK inh -1, PGE2 EP2 inh 4 and EP2 modulator -5.
Screening Cc1cccc(/N=C/c2c(O)ccc3oc4c(c23)CCCC4)n1 returned eIF4E-4G inh 2, PERK inh 2, PGE2 EP2 inh 7, EP2 modulator 73* and EP2 cAMP induct active.
For CC(C)(C)NC(=O)CN(C(=O)CNC(=O)c1cccs1)c1ccc(F)cc1 the results were PGE2 EP2 inh 9 and EP2 modulator -18.
Screening O=C(O)c1cccc(S(=O)(=O)N(Cc2ccccc2)c2ccccc2)c1 returned eIF4E-4G inh 0, PERK inh 1, PGE2 EP2 inh 14 and EP2 modulator 46.
For OC1(c2ccc(Cl)cc2)CN(c2ccccc2)C2=[N+]1CCS2 (centres undefined) the results were eIF4E-4G inh -4, PERK inh 0, PGE2 EP2 inh 4, EP2 modulator 68* and EP2 cAMP induct active.
For Cc1ccc(SC(c2ccc(C)cc2)C(Cn2cncn2)C(=O)c2ccccc2)cc1 (centres undefined) the results were eIF4E-4G inh -26, PERK inh -1, PGE2 EP2 inh 7 and EP2 modulator 28.
For Cn1c(=O)[nH]c(=O)c2c1nc(CN1CCN(c3cccc(Cl)c3)CC1)n2Cc1ccccc1Cl the results were eIF4E-4G inh 2, PERK inh 0, PGE2 EP2 inh 6, EP2 modulator 69* and EP2 cAMP induct inactive.
For CCCCNc1nc2c(S(=O)(=O)c3ccccc3)nnn2c2ccccc12 the results were eIF4E-4G inh -14, PERK inh 1, PGE2 EP2 inh 27, EP2 modulator 69* and EP2 cAMP induct inactive.
For COc1cc(OC)c2c(OC)c(-c3ccc4c(c3)OCO4)c(=O)oc2c1 the results were PGE2 EP2 inh 12, EP2 modulator 62* and EP2 cAMP induct inactive.
`CC1CCN(C(C)C(=O)Nc2ccccc2-c2ccccc2)CC1` (centres undefined) gave eIF4E-4G inh 26, PERK inh 2, PGE2 EP2 inh 3, EP2 modulator 82* and EP2 cAMP induct active.
Screening Cc1cc(NC(=O)c2cc(-c3ccncc3)nc3c(C)cccc23)no1 returned eIF4E-4G inh -33, PERK inh -1, PGE2 EP2 inh 12, EP2 modulator 65* and EP2 cAMP induct inactive.
Screening COCCNC(=O)CN1N=C(c2ccccc2)Cn2c(cc3ccccc32)C1=O returned EP2 modulator -62.
Screening O=C(Nc1ccccc1N1CCCCC1)c1ccccc1F returned eIF4E-4G inh -10, PERK inh 1, PGE2 EP2 inh 7, EP2 modulator 61* and EP2 cAMP induct active.
Screening COc1cc(O)c2c(c1)OC(C)(C)CC2=O returned eIF4E-4G inh -9, PERK inh 1, PGE2 EP2 inh 12 and EP2 modulator 3.
Screening Cc1cc(C)c(O)c(C2(O)C(=O)c3ccccc3C2=O)c1 returned eIF4E-4G inh -1, PERK inh -1, PGE2 EP2 inh 5 and EP2 modulator -9.
Cc1ccc(NC(=O)CCCN2C(=O)/C(=C/C=C/c3ccccc3)SC2=S)cc1 was read as eIF4E-4G inh 0, PERK inh 0, PGE2 EP2 inh 2 and EP2 modulator -18.
`Cc1ccc(OCc2nnc(SCC(=O)c3ccccc3)n2-c2ccccc2)cc1` gave eIF4E-4G inh -3, PERK inh 0, PGE2 EP2 inh 1 and EP2 modulator 32.
Screening COC(C[C@H](O)[C@@H](C)[C@H](O)COCc1ccccc1)OC returned eIF4E-4G inh 4, PGE2 EP2 inh 9 and EP2 modulator 24.
Screening O=C(c1nnsc1S(=O)c1ccc(Cl)cc1)N1CCOCC1 (centres undefined) returned eIF4E-4G inh -2, PERK inh -1, PGE2 EP2 inh 21 and EP2 modulator -77.

High-throughput results from PubChem.
